Test results as given in PubChem BioAssay AID1970 (National Center for Advancing Translational Sciences (NCATS), 2009).
Inconclusive results are not listed. Activity calls are given as the source filed them. Calls follow the shape of the dose curve; as a rule, active = well fitted inhibition curve with a large enough effect; inconclusive = small, poorly fitted or top-dose-only effect; inactive = flat fitted curve, though single readings scatter.

Biological target: Dual specificity protein kinase CLK4 (Homo sapiens) (UniProt Q9HAZ1)
Sequence (Q9HAZ1 whole entry, looked up): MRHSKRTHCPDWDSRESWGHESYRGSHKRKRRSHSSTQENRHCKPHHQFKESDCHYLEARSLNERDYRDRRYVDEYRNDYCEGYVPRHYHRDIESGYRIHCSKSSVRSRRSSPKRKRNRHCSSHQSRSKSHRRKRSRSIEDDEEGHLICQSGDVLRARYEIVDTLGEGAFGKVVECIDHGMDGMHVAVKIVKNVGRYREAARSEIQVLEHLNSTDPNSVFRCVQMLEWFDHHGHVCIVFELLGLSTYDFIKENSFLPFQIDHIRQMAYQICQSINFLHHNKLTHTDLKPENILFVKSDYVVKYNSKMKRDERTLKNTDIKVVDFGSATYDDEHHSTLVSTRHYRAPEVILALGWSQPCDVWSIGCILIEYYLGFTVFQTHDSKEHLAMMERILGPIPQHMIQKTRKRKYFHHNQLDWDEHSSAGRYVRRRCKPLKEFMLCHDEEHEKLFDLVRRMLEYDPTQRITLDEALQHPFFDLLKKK
Test: Confirmation Assay for Inhibitors of CDC-like Kinase 4 (Kinase-Glo Assay)
Conditions: recombinant Clk4, Kinase-Glo ATP depletion luminescence; series mostly up to 47.7 µM
Outline: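 RS repeat peptide (100 uM) and ATP (1 uM) phosphorylated by 25 nM Clk4 (final) in Tris pH 7.5 with MgCl2, EGTA, DTT and Triton X-100. After 4.5 h at room temperature, remaining ATP read as Kinase-Glo luminescence.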

Row | Compound | Potency
1 | CCOC(=O)c1ccc(-c2ccc3ncnc(NCCc4cnc[nH]4)c3c2)o1 | 0.0923 µM (active)
2 | Cc1nc(CNc2ncnc3ccc(-c4sc(C)nc4C)cc23)cs1 | 1.64 µM (active)
3 | Cc1cc(CNc2ncnc3ccc(-c4ccc5c(c4)OCO5)cc23)c(C)o1 | 0.119 µM (active)
4 | Cn1cnc(CCNc2ncnc3ccc(-c4ccc5c(c4)OCO5)cc23)c1 | 0.232 µM (active)
5 | c1cncc(CNc2ncnc3ccc(-c4ccc5c(c4)OCCO5)cc23)c1 | 0.447 µM (active)
6 | c1cncc(-c2ccc3ncnc(NCc4cccs4)c3c2)c1 | 3.98 µM (active)
7 | CC(c1ccco1)N(C)c1ncnc2ccc(-c3ccc4c(c3)OCO4)cc12 (stereo unspecified) | 0.0671 µM (active)
8 | Fc1cccc(CNc2ncnc3ccc(-c4cccnc4)cc23)c1 | 3.98 µM (active)
9 | Cc1csc(CNc2ncnc3ccc(-c4ccoc4)cc23)c1 | 0.355 µM (active)
10 | COc1cccc(-c2ccc3ncnc(NCc4cccs4)c3c2)c1 | 0.519 µM (active)
11 | c1csc(CNc2ncnc3ccc(-c4ccoc4)cc23)c1 | 0.184 µM (active)
12 | Cn1ccc2cc(-c3ccc4ncnc(NCc5cccs5)c4c3)ccc21 | 31.6 µM (active)
13 | c1nc(NCCc2cnc[nH]2)c2cc(-c3ccoc3)ccc2n1 | 0.412 µM (active)
14 | Cc1cccc(CNc2ncnc3ccc(-c4ccoc4)cc23)c1 | 0.199 µM (active)
15 | c1csc(CNc2ncnc3cc(-c4ccc5c(c4)OCO5)ccc23)c1 | 11.9 µM (active)
16 | Cc1cccc(-c2ccc3ncnc(NCc4cccs4)c3c2)c1 | 7.08 µM (active)
17 | Fc1cccc(CNc2ncnc3ccc(-c4ccc5c(c4)OCO5)cc23)c1 | 0.1 µM (active)
18 | Cc1cccc(CNc2ncnc3ccc(-c4ccc5c(c4)OCCO5)cc23)c1 | 0.501 µM (active)
19 | Cc1ccsc1CNc1ncnc2ccc(-c3ccc4c(c3)OCO4)cc12 | 0.0336 µM (active)
20 | Cc1csc(CNc2ncnc3ccc(-c4ccc5c(ccn5C)c4)cc23)c1 | 35.5 µM (active)
21 | Cc1csc(CNc2ncnc3ccc(-c4cccc(Cl)c4)cc23)c1 | 7.94 µM (active)
22 | Cc1csc(CNc2ncnc3ccc(-c4ccc5c(c4)OCCO5)cc23)c1 | 0.447 µM (active)
23 | FC1(F)Oc2ccc(-c3ccc4ncnc(NCc5cccs5)c4c3)cc2O1 | 18.4 µM (active)
24 | Clc1ccccc1-c1ccc2ncnc(NCc3cccs3)c2c1 | 7.94 µM (active)
25 | c1c[nH]c(CNc2ncnc3ccc(-c4ccc5c(c4)OCO5)cc23)n1 | 0.0947 µM (active)
26 | c1nc(NCCc2cnc[nH]2)c2ccc(-c3ccc4c(c3)OCO4)cc2n1 | 10.6 µM (active)
